Assay results reported in PubChem BioAssay AID743314 (Broad Institute, 2014).
Entries with a potency or affinity are not part of this list. Results filed as inconclusive are left out. Activity calls are given as the source filed them.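 The calls were made as follows: active = fitted half-maximal concentration no higher than twice the top tested dose, in every repeat run; inconclusive = repeat runs disagree, poor fit, or flat partial inhibition; inactive = the rest.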

Biological target: Endoplasmic reticulum aminopeptidase 1 (Homo sapiens) (UniProt Q9NZ08)
Experiment: inhibition of human ERAP1 enzyme activity – biochemical, cherry-pick, set 2, plate reader, dose response (AID 743314)

Endoplasmic reticulum aminopeptidase 1 (Homo sapiens), sequence (Q9NZ08 whole entry, looked up): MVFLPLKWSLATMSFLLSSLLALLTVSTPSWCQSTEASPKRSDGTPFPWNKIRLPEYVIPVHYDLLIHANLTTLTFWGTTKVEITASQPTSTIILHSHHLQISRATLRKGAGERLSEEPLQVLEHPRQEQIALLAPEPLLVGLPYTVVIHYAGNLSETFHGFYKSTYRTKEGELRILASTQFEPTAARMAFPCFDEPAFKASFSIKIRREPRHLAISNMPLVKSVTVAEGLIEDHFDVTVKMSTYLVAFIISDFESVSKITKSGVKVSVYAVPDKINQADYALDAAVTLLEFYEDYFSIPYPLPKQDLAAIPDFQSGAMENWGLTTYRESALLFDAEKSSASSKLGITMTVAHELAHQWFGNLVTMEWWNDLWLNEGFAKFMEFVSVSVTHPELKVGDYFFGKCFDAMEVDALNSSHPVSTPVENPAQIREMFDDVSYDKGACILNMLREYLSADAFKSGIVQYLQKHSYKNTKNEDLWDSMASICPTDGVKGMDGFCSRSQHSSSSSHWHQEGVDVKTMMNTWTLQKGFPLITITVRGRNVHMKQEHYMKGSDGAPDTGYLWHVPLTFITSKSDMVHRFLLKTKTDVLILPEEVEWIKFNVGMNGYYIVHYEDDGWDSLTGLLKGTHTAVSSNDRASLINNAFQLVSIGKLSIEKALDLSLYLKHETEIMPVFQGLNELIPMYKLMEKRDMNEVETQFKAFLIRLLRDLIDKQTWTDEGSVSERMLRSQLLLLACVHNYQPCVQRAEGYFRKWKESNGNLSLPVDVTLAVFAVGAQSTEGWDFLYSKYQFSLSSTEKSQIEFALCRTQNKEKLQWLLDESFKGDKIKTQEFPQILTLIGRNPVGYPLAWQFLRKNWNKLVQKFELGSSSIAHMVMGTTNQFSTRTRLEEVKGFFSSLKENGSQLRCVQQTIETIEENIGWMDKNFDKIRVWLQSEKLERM

Q: For `CCC(C)N(C(=O)COC(=O)c1nc2nc(C)cc(C)n2n1)C1CCS(=O)(=O)C1` (stereo not drawn), which outcome is on record?
A: Its outcome is “inactive”.

Q: For `COc1ccc(CN(C)C[C@@H]2OCCCC[C@H](C)Oc3ccc(NS(=O)(=O)c4cccs4)cc3C(=O)N([C@H](C)CO)C[C@H]2C)cc1`, which outcome is on record?
A: The outcome was “inactive”.

Q: `CCCC(=O)Nc1ccc2c(c1)OC[C@@H](C)N(CC1CCOCC1)C[C@H](C)[C@@H](OC)CN(C)C2=O` was tested. Which outcome did it give?
A: Its outcome is “inactive”.

Q: Which outcome does the source give for `O=C(NCc1ccccc1Cl)c1cc(=O)[nH]c2ccccc12` here?
A: Its outcome is “inactive”.

Q: With `N#Cc1c(N)n(CCNC(=O)c2ccccc2)c2nc3ccccc3nc12` as the compound, how does the outcome read?
A: Its outcome is “inactive”.

Q: Which outcome does the source give for `C[C@H]1CN([C@@H](C)CO)C(=O)Cc2cc(NC(=O)Nc3cccc4ccccc34)ccc2O[C@@H]1CN(C)Cc1ccc(C(=O)O)cc1` here?
A: The outcome was “inactive”.

Q: Which outcome does the source give for `C[C@H](CO)N1C[C@H](C)[C@H](CN(C)C)OCCCC[C@H](C)Oc2ccc(NS(=O)(=O)c3ccc(Cl)cc3)cc2C1=O` here?
A: The outcome was “inactive”.

Q: With `CCN(CC)c1ccc2c(C)c(Cl)c(=O)oc2c1` as the compound, how does the outcome read?
A: The outcome was “inactive”.

Q: With `C[C@H](CO)N1C[C@H](C)[C@H](CN(C)CC2CCCCC2)Oc2ncc(-c3ccc(F)cc3)cc2C1=O` as the compound, how does the outcome read?
A: The outcome was “inactive”.

Q: For `O=c1oc2cc(O)ccc2cc1-c1nc2ccccc2o1`, which outcome is on record?
A: Its outcome is “inactive”.

Q: Which outcome does the source give for `C[C@@H]1CCCCO[C@H](CN(C)C)[C@@H](C)CN([C@@H](C)CO)C(=O)c2cc(NS(=O)(=O)c3ccc(Cl)cc3)ccc2O1` here?
A: Its outcome is “inactive”.

Q: With `CN1[C@@H]2c3ccc(/C=C/c4ccccc4)c(=O)n3C[C@@H]2[C@@H](CO)[C@@H]1C(=O)N1CCCCC1` as the compound, how does the outcome read?
A: The outcome was “inactive”.

Q: With `COc1ccc2c3c([nH]c2c1)[C@@H](CO)N(Cc1ccccc1)CC31CN(C)C1` as the compound, how does the outcome read?
A: Its outcome is “inactive”.

Q: How did the outcome turn out when `Cc1noc(C)c1NC(=O)N(C)C[C@H]1Oc2c(NC(=O)Nc3ccc(F)cc3)cccc2C(=O)N([C@H](C)CO)C[C@@H]1C` was run?
A: Its outcome is “inactive”.

Q: Which outcome does the source give for `O=C(c1ccc(F)cc1)N1CC2(C1)[C@@H](c1ccccc1)[C@@H](CO)N2Cc1ccccn1` here?
A: Its outcome is “inactive”.

Q: Which outcome does the source give for `CCCNC(=O)C[C@@H]1CC[C@@H]2[C@H](COC[C@H](O)CN2C(=O)Nc2cccc(Cl)c2)O1` here?
A: The outcome was “inactive”.

Q: `COc1ccc(CN(C)C[C@@H]2Oc3c(NC(=O)NC4CCCCC4)cccc3C(=O)N([C@@H](C)CO)C[C@@H]2C)cc1` was tested. Which outcome did it give?
A: Its outcome is “inactive”.

Q: With `O=C(CC1CC1)N1[C@H](CO)[C@@H](c2ccccc2)C12CN(Cc1cc(F)ccc1F)C2` as the compound, how does the outcome read?
A: The outcome was “inactive”.

Q: Which outcome does the source give for `N#Cc1ccc(-c2ccc([C@H]3[C@H](CO)N4C(=O)CN(C(=O)C5CC5)C[C@@H]34)cc2)cc1` here?
A: Its outcome is “inactive”.

Q: For `Cc1cc(Br)ccc1NC(=O)CN(C)C(=O)Cn1c(=O)cnc2ccccc21`, which outcome is on record?
A: The outcome was “inactive”.

Q: How did the outcome turn out when `CCOc1ccc(NC(=O)C2CCCN2C(=O)Oc2ccccc2)cc1` (stereo not drawn) was run?
A: The outcome was “inactive”.

Q: With `C[C@@H]1CCCCO[C@H](CN(C)C)[C@@H](C)CN([C@H](C)CO)C(=O)c2cc(NS(=O)(=O)c3ccc(Cl)cc3)ccc2O1` as the compound, how does the outcome read?
A: Its outcome is “inactive”.

Q: Which outcome does the source give for `CCc1nnc(NC(=O)c2cc(S(=O)(=O)N3CCOCC3)ccc2N2CCCCC2)s1` here?
A: The outcome was “inactive”.

Q: Which outcome does the source give for `Cc1ccc(C)c(NC(=O)C2CC(O)CN2C(=O)Oc2ccccc2)c1` (stereo not drawn) here?
A: Its outcome is “inactive”.

Q: With `O=C(Cc1ccccn1)N1CC(=O)N2[C@@H](CO)[C@H](c3ccc(C#CC4CCCC4)cc3)[C@@H]2C1` as the compound, how does the outcome read?
A: The outcome was “inactive”.

Q: `C[C@@H]1CN([C@H](C)CO)C(=O)c2cccc(NC(=O)Nc3ccc(C(F)(F)F)cc3)c2O[C@H]1CN(C)C` was tested. Which outcome did it give?
A: The outcome was “inactive”.

Q: How did the outcome turn out when `Cc1ccc(S(=O)(=O)c2cc3ccc(O)cc3oc2=O)cc1C` was run?
A: The outcome was “inactive”.

Q: `CC(Nc1ccc(F)cc1)=[N+](C)CCNS(=O)(=O)c1ccc(Cl)cc1` was tested. Which outcome did it give?
A: Its outcome is “inactive”.

Q: For `COc1ccc(CN(C)C[C@H]2OCCCC[C@H](C)Oc3ccc(NS(=O)(=O)c4cccs4)cc3C(=O)N([C@@H](C)CO)C[C@@H]2C)cc1`, which outcome is on record?
A: Its outcome is “inactive”.

Q: For `CCCN1[C@@H]2Cn3c(ccc(-c4cccnc4)c3=O)[C@H]1[C@@H](C(=O)NCCc1cn(C)cn1)[C@@H]2CO`, which outcome is on record?
A: The outcome was “inactive”.

Q: For `Cc1ccc2nc3c(cc(C(=O)NCc4ccccc4)c(=N)n3CCCn3ccnc3)c(=O)n2c1`, which outcome is on record?
A: The outcome was “inactive”.

Q: For `Cc1[nH]c2ccccc2c1C(=O)CN1C(=O)C(=O)N(Cc2ccco2)C1=O`, which outcome is on record?
A: The outcome was “inactive”.

Q: Which outcome does the source give for `Cc1cc(S(=O)(=O)c2cc3ccc(O)c(C)c3oc2=O)ccc1F` here?
A: The outcome was “inactive”.

Q: How did the outcome turn out when `CC(=O)N(C)C[C@H]1Oc2cc(C#CC(C)C)ccc2S(=O)(=O)N([C@@H](C)CO)C[C@H]1C` was run?
A: The outcome was “inactive”.

Q: How did the outcome turn out when `COc1ccc(CCOC(=O)CNC(=O)c2ccc(Cl)cc2Cl)cc1` was run?
A: Its outcome is “inactive”.

Q: How did the outcome turn out when `C[C@@H]1CN([C@H](C)CO)C(=O)c2cc(NC(=O)CCN3CCOCC3)ccc2O[C@H]1CN(C)S(=O)(=O)c1ccccc1` was run?
A: The outcome was “inactive”.

Q: `COc1ccccc1CN1[C@H](CO)[C@@H](c2ccccc2)C12CN(C(=O)c1ccccn1)C2` was tested. Which outcome did it give?
A: Its outcome is “inactive”.

Q: With `CCN(CC)CCCN=C1N[C@@H](c2ccccc2)C(C(=O)OC)=C(C)N1CC` as the compound, how does the outcome read?
A: Its outcome is “inactive”.
